# According to the supplement of paper PMC11006884:
# The full data set covers some 6,500 targets. This sample favours those with a hit. About 2% of all pairs of compound and target were hits. Unmarked numbers belong to inactive results.
# Compound: COC(=O)C#Cc1ccccc1 [methyl 3-phenylpropiolate]
# Assay: log2 ratio of iodoacetamide-alkyne labeling of the cysteine site, DMSO over compound (competition); higher = stronger covalent engagement of the cysteine by the compound, active = 1 or more
# Details: 500 µM; treatment time 1 h; system: HEK293T cell lysate
# Method in brief: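 The log2 competition ratio per cysteine is defined as mean reporter intensity in control channels over mean reporter intensity in compound channels. Lysate from HEK293T cells (2 mg/mL) received electrophile (500 µM) or vehicle for 1 h at ambient temperature, followed by iodoacetamide alkyne for 1 h. Samples were clicked to sCIP-TMT reagents, pooled, trypsin-digested overnight at 37 °C, streptavidin-enriched, acid-eluted and run on Orbitrap Eclipse LC-MS/MS with FAIMS, with quantification in FragPipe. Three replicates with duplicate channels were used, and any cysteine quantified in only one replicate was excluded.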
# Sequence of UniProt P56192 (P56192 whole entry, looked up): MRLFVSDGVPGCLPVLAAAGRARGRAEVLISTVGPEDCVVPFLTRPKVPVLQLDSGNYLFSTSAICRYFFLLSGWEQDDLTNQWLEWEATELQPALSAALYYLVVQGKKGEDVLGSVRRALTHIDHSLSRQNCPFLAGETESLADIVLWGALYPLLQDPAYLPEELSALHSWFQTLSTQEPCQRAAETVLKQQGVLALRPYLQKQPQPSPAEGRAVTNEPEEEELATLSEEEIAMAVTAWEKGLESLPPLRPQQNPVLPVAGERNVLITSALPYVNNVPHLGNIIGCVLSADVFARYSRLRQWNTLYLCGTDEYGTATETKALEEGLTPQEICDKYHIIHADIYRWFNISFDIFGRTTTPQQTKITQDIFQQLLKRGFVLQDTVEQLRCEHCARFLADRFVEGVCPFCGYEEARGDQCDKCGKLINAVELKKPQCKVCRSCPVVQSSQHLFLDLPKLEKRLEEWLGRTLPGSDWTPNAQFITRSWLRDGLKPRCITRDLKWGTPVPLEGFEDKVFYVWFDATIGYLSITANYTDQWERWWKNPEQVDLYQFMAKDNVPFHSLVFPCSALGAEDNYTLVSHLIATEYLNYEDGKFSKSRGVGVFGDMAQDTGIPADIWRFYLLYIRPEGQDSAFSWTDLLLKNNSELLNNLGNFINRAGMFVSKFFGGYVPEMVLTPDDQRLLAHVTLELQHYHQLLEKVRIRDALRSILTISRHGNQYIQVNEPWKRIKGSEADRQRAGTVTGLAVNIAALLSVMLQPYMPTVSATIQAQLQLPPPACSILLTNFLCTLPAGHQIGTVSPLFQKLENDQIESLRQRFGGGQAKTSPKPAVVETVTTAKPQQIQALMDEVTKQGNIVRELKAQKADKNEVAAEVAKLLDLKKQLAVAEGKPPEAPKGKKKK
# Sequence of UniProt P52732 (P52732 whole entry, looked up): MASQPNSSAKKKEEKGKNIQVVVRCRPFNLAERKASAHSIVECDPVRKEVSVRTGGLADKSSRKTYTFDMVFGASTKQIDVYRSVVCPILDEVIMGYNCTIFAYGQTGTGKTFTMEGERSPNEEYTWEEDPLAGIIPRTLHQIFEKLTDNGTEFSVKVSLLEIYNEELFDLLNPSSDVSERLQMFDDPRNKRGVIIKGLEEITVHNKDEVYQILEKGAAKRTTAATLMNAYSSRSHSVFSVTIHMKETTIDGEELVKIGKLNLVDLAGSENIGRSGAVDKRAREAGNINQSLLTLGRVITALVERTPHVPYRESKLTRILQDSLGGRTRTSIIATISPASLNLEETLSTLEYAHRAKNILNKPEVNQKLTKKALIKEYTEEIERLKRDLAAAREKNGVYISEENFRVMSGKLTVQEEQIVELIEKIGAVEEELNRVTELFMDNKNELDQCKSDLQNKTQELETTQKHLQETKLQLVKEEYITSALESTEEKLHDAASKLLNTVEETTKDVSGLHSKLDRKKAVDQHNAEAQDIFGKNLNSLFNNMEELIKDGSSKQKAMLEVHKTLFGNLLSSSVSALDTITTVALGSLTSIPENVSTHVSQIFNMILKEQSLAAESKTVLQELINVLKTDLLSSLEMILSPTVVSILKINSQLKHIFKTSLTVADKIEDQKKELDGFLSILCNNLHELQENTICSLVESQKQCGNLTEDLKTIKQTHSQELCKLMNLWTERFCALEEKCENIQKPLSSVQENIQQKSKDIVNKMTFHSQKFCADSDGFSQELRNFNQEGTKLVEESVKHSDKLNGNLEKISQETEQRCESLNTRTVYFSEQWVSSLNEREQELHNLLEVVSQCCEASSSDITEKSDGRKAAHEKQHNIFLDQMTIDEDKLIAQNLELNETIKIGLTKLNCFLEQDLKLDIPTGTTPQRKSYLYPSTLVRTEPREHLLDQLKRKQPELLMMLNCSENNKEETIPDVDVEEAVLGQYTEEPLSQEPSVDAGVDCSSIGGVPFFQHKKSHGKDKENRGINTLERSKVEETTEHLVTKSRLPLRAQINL
# Sequence of UniProt Q13428 (Q13428 whole entry, looked up): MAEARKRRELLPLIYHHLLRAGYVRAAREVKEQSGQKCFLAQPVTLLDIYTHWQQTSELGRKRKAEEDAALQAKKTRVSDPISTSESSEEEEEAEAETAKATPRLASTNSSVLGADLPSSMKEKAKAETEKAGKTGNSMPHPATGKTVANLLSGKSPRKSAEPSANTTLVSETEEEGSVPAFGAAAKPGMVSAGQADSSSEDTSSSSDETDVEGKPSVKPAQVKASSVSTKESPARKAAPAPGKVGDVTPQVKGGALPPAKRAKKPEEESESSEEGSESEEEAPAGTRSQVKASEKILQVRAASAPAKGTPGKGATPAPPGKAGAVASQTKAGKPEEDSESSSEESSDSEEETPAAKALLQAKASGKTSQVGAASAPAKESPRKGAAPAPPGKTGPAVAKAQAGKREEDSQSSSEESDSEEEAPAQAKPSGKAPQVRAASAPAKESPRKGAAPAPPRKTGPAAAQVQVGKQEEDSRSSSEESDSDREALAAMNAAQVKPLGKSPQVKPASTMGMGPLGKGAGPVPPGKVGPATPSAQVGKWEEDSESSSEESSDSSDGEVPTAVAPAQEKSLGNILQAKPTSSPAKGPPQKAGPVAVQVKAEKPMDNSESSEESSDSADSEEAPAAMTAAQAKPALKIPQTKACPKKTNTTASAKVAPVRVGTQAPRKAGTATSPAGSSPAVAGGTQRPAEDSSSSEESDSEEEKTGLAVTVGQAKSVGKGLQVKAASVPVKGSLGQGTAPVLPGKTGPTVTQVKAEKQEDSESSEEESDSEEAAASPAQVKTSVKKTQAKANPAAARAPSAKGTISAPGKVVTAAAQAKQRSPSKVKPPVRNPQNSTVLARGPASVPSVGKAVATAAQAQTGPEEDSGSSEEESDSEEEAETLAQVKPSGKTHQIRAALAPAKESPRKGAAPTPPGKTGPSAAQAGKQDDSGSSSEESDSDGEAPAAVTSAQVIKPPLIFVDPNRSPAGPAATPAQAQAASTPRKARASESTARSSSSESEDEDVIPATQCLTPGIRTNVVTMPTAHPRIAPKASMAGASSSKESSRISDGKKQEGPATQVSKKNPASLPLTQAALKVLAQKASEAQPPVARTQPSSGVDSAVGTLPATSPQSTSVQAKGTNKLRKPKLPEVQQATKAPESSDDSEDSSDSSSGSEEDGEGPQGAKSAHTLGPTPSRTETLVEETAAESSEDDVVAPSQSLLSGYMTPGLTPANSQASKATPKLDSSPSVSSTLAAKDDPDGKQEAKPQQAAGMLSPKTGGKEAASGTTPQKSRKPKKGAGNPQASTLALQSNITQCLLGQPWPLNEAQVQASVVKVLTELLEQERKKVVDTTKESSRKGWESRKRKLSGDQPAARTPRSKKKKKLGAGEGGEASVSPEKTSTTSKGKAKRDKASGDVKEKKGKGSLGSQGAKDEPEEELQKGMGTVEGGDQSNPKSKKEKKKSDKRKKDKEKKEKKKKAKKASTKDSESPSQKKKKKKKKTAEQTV
# Sequence of UniProt P54278 (P54278 whole entry, looked up): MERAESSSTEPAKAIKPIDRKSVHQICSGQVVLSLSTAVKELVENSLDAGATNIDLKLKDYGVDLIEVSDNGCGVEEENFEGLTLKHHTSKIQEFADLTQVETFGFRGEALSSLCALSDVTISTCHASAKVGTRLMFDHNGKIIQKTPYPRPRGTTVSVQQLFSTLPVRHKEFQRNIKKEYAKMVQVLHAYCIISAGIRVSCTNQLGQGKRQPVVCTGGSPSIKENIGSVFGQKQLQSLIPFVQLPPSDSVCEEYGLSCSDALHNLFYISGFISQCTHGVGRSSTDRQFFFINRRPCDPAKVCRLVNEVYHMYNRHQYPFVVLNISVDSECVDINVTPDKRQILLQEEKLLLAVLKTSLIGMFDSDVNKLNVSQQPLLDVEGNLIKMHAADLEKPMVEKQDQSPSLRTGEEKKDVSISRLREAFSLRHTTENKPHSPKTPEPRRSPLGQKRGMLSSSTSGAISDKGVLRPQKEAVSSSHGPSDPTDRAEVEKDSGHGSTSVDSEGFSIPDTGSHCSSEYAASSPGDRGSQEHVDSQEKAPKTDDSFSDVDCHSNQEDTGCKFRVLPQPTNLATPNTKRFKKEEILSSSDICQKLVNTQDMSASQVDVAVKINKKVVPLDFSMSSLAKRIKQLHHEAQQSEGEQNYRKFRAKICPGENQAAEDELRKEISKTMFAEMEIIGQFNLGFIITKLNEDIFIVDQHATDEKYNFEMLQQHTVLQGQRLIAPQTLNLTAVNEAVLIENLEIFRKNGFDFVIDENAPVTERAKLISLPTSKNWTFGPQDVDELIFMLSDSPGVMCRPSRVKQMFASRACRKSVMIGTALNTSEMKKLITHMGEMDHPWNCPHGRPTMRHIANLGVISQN
# Sequence of UniProt P53384 (P53384 whole entry, looked up): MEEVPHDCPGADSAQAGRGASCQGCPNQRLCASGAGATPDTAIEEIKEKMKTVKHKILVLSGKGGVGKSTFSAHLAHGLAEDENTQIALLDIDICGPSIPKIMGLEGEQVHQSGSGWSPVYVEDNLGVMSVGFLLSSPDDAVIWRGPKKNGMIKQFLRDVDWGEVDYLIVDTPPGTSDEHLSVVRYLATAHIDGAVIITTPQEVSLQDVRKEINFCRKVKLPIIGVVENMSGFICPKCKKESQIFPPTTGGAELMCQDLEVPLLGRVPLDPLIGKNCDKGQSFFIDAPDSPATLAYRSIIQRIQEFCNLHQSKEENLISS
# Sequence of UniProt P53597 (P53597 whole entry, looked up): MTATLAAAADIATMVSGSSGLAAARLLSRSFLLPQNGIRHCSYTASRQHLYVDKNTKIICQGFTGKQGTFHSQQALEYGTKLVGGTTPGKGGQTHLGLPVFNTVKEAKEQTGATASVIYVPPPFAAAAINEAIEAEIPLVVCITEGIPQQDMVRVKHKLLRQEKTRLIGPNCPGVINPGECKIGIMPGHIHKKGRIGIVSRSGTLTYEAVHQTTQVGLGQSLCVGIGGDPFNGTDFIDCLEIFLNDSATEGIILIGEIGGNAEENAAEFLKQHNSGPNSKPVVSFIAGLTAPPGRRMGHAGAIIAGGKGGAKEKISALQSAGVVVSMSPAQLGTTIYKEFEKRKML
row,Target,log2 ratio of iodoacetamide-alkyne labeling
1,RRP12 C799 (UniProt Q5JTH9),0.107
2,PMPCA C466 (UniProt Q10713),0.00592
3,UniProt Q15042_C335,0.153
4,TCOF1 C1298 (UniProt Q13428),0.666
5,RPS27A C149 (UniProt P62979),0.251
6,ACTR3 C235 (UniProt P61158),1.28 (active)
7,PPA1 C270 (UniProt Q15181),0.153
8,USP10 C254 (UniProt Q14694),0.49
9,NUBP1 C25 (UniProt P53384),2.24 (active)
10,UniProt Q00341_C683,-0.0455
11,TBL3 C696 (UniProt Q12788),0.373
12,UniProt Q02930_C69,1.09 (active)
13,CBX2 C340 (UniProt Q14781),0.654
14,PPP5C C77 (UniProt P53041),0.135
15,KIF11 C450 (UniProt P52732),0.0207
16,MARS C38 (UniProt P56192),0.14
17,EEF1A2 C326 (UniProt Q05639),0.25
18,UniProt Q5MNZ6_C6,0.235
19,PMS2 C798 (UniProt P54278),-0.143
20,SUCLG1 C181 (UniProt P53597),1.72 (active)
21,RRP1B C583 (UniProt Q14684),0.481
22,AKAP12 C1407 (UniProt Q02952),1.16 (active)
23,UniProt P62258_C97,-0.063
